Pf Dd2 growth = blocks in vitro growth of P. falciparum Dd2; Potency, µM (series often up to 28.9 µM), for inactives: at the highest dose activity, negative = inhibition, actives largely listed as inhibitors; AID 1347417; actives 4.3% (n = 120,000); P. falciparum Dd2 growth, SYBR Green, 72 h; active means well fitted inhibition curve with a large enough effect;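 further: plate controls were DMSO vehicle for no effect and reference drug for full effect; nearly all actives have a fitted effect of over 65% in size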
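Infected erythrocytes (Dd2, 0.3% parasitemia, 2.5% hematocrit final) are added to compound in RPMI-1640/Albumax II medium, grown 72 h at 37C in low oxygen, then lysed with saponin/Triton-X containing SYBR Green and read by fluorescence.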
An asterisk follows results filed as active; i = inactive; [ ] = remark or other dose. This excerpt belongs to a sample that is enriched for hits. Potency means the concentration at half of the fitted maximal effect.

SMILES | Pf Dd2 growth
CCc1ccc(NC(=O)c2ccc(F)c(S(=O)(=O)N3CCC(C)CC3)c2)cc1 | -17.7%
COc1ccc(CC(=O)N2[C@@H]3CC[C@H]2CC(NC(=O)c2ccncc2)C3)cc1Cl (stereo partly specified) | -20.5%
COc1cccc(CNC(=O)Cn2ccn3nc(-c4ccccc4)c(CO)c3c2=O)c1 | 2.8%
CCc1nc(-c2c3n(c(=O)n(Cc4ccc(OC)c(F)c4)c2=O)CCCCC3)no1 | i
COc1cccc(CN2CC(Oc3ccccc3C(=O)NCc3ccccc3)C2)c1 | 3.55µM*
O=C(CCC1CCCC1)N1CCCC(Cc2nc(C3CCOCC3)no2)C1 (stereo unspecified) | i
COCCOC1CN(C2CCN(Cc3cccc(F)c3)CC2)C12CCCCC2 (stereo unspecified) | 3.55µM*
COc1cccc(NC(=O)Cn2c(C)cc3nc4n(c(=O)c32)CCCCC4)c1 | -11.3%
CCOC(=O)C1CCCN(C(=O)c2coc(COc3cccc(F)c3F)n2)C1 (stereo unspecified) | -11.5%
COc1cc2c(c(OC)c1OC)C(c1cc3c(cc1Cl)OCO3)CC(=O)N2 (stereo unspecified) | -25.0%
COc1ccccc1CN1CCNc2cc(Nc3ccccc3)ncc2C1 | 6.31µM*
COc1ccccc1-c1[nH]nc2ncc(-c3ccnn3C)nc12 | 4.8%[44.1 µM]
COc1ccccc1CNC(=O)Cc1csc2nc(-c3ccccc3)cn12 | -20.4%
Cc1ccc(CN2CCC3(Cc4ccccc4NC3=O)C2)cc1 (stereo unspecified) | 8.91µM*
CC(C)(C)C1CCc2c(sc(NC(=O)c3ccc(Cl)cc3)c2C(=O)NCc2ccco2)C1 (stereo unspecified) | 5.62µM*
C[S+](=O)([O-])N1CC2(CCN(C3COC3)CC2)Cc2ccccc21 | 9.9%
O=C(Nc1ccccc1)Nc1ccc(=O)n2c1[C@@H]1C[C@@H](CN(C(=O)Nc3ccc(F)cc3)C1)C2 | 3.7%
O=C(Nc1ccc2[nH]ccc2c1)c1cnc2c(c1)N([S+](=O)([O-])c1cccnc1)CCC2 | i
Cc1nnc2n1CCC(N(C)C(=O)c1cncc(Br)c1)CC2 (stereo unspecified) | 8.5%
COc1ccc(-c2noc(-c3nc(Cc4ccccc4)no3)n2)cc1OC | i
COc1ccc2nc(C[C@@H]3C[C@@H](C(C)C)[C@H](CNC(=O)COCC(=O)O)C=C3C)[nH]c2c1 | -16.2%[44.1 µM]
O=[S+]1([O-])NC2(CCN(Cc3ccc(C(F)(F)F)cc3)CC2)CNc2ccccc21 | 11.2µM*
Cc1noc(C)c1S(=O)(=O)N1CCc2nn(C)c(=O)n2CC1 | -4.9%
COCCc1noc(-c2nc(-c3ccc4c(c3)OCO4)no2)n1 | i
CCc1c(CN2CCN(c3ccccc3F)CC2)csc1C | -0.8%
SMILES | Pf Dd2 growth
Cn1nccc1C(=O)N1CCC(N2C(=O)C3(CCCCC3)C2c2ccccc2)CC1 (stereo unspecified) | i
O=C(c1ccsc1)N1CCCC(c2noc(COc3ccccc3F)n2)C1 (stereo unspecified) | -19.4%
CCCCCCn1c(CNC(=O)c2ccccc2)nc2ccccc21 | -20.2%
COC(=O)c1ccc2nc(C[C@@H]3C[C@@H](C(C)C)[C@H](CN)C=C3C)[nH]c2c1 | -16.0%[44.1 µM]
O=C(NCc1ccc(F)cc1)C1c2ccccc2C(=O)N(Cc2ccccc2)C12CCCC2 (stereo unspecified) | -23.4%
C[C@H](O)c1onc(-c2ccc(F)cc2)c1C(=O)NC1CCCC1 | -9.3%[44.1 µM]
COc1cc(-c2cc3c(nc2-c2ccccc2)nc(C(=O)NCCN(C)C)n3C)ccn1 | i
O=C1NCc2ccccc2CC12CCN(Cc1cc(F)ccc1O)C2 (stereo unspecified) | 11.2µM*
COc1ccc(Cn2c(C(=O)O)c(CNC3CCC(C)CC3)c3ccc(C)cc32)cc1 (stereo unspecified) | -9.1%
CC1(C)C(=O)N(Cc2ccccc2)[C@H]2CN(CC3CCOCC3)C[C@H]2[S+]1(=O)[O-] | 11.1%[44.1 µM]
Cc1cccc(C(=O)N2CCN(C3CCN(C)C3=O)CC2)c1 (stereo unspecified) | 1.3%
CCCNC(=O)CN1CN(c2ccccc2)C2(CCN(C(=O)Nc3ccc(CC)cc3)CC2)C1=O | -17.5%
CCc1nc2c(c(-c3ccc(Cl)cc3)n1)CCN([S+](=O)([O-])c1cccc(OC)c1)CC2 | 12.6µM*
O=C(O)c1cccc(C(=O)N2C[C@@H]3C[C@H](C2)c2ccc(NC(=O)C4CC4)c(=O)n2C3)c1 | -1.5%[44.1 µM]
CC(C)c1nc2c(c(-c3ccc(O)cc3)n1)CCN(CC1CCCCC1)CC2 | 1.12µM*
Cc1ccc(C(=O)N2CCN(C(=O)c3nnn4c3COC(c3ccc(F)cc3)C4)CC2)cc1C (stereo unspecified) | 7.08µM*
CN1[C@@H](CCC(=O)N2CCN(c3ccccc3)CC2)CNC(=O)[C@@H]2[C@H]1CCN2Cc1ccccc1 | -17.2%
Cc1cccc(Cn2nnc(C(=O)Nc3cc(C)ccc3C)c2N)c1 | 2µM*
Cc1ccc(Cn2nnc3c(=O)[nH]c(C4CCN(C(=O)Cc5ccccc5F)CC4)nc32)cc1 | -27.2%
COC(=O)[C@@H]1Cc2c([nH]c3ccccc23)[C@H]2C[C@@H](NCCCn3ccnc3)C[C@@H](c3cccc(Cl)c3)N21 | 2.24µM*
c1cc(-c2nc3c(c(NCc4cn5c(n4)SCC5)n2)CCNCC3)ccn1 | -3.4%
Cc1ccc(CN2C(=O)OC(c3cccc(NC(=O)c4ccccc4)c3)C2C(=O)NCCC(C)C)cc1 (stereo unspecified) | 7.08µM*
COCc1cc(C[C@@H]2CC[C@H](O)[C@@H](CNC3CCN(C)CC3)O2)no1 | 28.4%[44.1 µM]
CC1(C)[C@H](Cc2cc(CN3CCCCC3)on2)C[C@@H]1NC(=O)c1ccccc1 | -5.1%[44.1 µM]
COC[C@H]1NC(=O)CC[C@H]1C(=O)N1CCN(c2ccccc2F)CC1 | -9.6%
SMILES | Pf Dd2 growth
NCc1ccc(Oc2ccc(F)c(Cl)c2)cc1 | -26.3%[44.1 µM]
COCCN1CCCCCC(O)c2cc(C(=O)NC3CCC3)ccc21 (stereo unspecified) | i
C[C@@H](N)C(=O)N1CCC(n2nccc2NC(=O)Nc2ccccc2Cl)CC1 | -2.9%
O=C(NCc1ccc2c(c1)CCN2C(=O)c1ccccc1)c1ccc(Br)o1 | i
O=C(CCS(=O)(=O)c1ccccc1)N[C@H]1[C@@H]2CCO[C@@H]2[C@@H]1C1CCCC1 | -5.3%
CS(=O)(=O)N1CCCC(C(=O)NCCCN2CCCc3ccccc32)CCNC(=O)CC1 (stereo unspecified) | -14.4%
CN1CCN([C@H]2CCN(C(=O)NCCc3ccccc3)C[C@H]2CCC(=O)O)CC1 | 8.9%
Cc1ccccc1-c1cccc(C(=O)N(C)Cc2ncc[nH]2)c1 | -7.8%
Cc1ccc(C2=NC3(CCN(C(=O)Cc4ccc(F)cc4)CC3)ON2)cc1 | -12.9%
O=C1CC(c2ccccc2)N(S(=O)(=O)c2cccs2)CCCCCN1 (stereo unspecified) | i
Cc1ccc(S(=O)(=O)N2CCC(OC3CCN(Cc4ccccc4)CC3)CC2)cc1C | 0.891µM*
COCCN(Cc1ccc(C)cc1)Cc1ccc(C#N)cc1 | i
Cc1cccc(C(=O)Nc2cccc(C3OC(=O)N(Cc4ccccc4)C3C(=O)NCC(C)C)c2)c1 (stereo unspecified) | -8.1%
CC(=O)N(C1CC1)C1CCOC2(CCN(C(=O)c3nccc4ccccc34)CC2)C1 (stereo unspecified) | -22.6%
CCNC(=O)N(C1CC1)C1CCOC2(CCN(C(=O)Nc3ccccc3F)CC2)C1 (stereo unspecified) | 20.1%
Cc1c(NC(=O)c2ccc(N3CCC(C)CC3)c([N+](=O)[O-])c2)cccc1-c1nc2ccccc2o1 | -2.6%
COc1ccc(CNC(=O)C2CN(S(=O)(=O)C3CC3)CC23CCCCC3)c(OC)c1 (stereo unspecified) | -17.8%
COc1ccc(-c2nc3ccccc3s2)cc1NC(=O)COc1ccc(C)cc1 | 9.8%
CC(=O)N1CCN(c2cc(-c3noc([C@@H]4CCCN4Cc4ccc(CO)o4)n3)ccn2)CC1 | i
CCOc1ccc(NC(=O)Cn2nc(Cc3ccncc3)c3ccccc3c2=O)cc1 | -8.1%
